The values that follow come from ChEMBL document CHEMBL3433997, “St. Jude Leishmania screening dataset” (2016).

What is called inhibition is the change of the read-out against control, counted positive when it falls.

What all share (format): functional
In assay [1] the target is Solute carrier family 2, facilitated glucose transporter member 1 (Homo sapiens) (UniProt P11166). In words: ST_JUDE_LEISH: Cytotoxicity at 2uM final concentration against transgenic Leishmania Mexicana promastigotes LmGLUT1 that are glucose transport deficient and complemented with the human glucose transporter GLUT1. Activity is measured by DNA content using SYBR green in vitro.
Sequence of Solute carrier family 2, facilitated glucose transporter member 1 (Homo sapiens) (P11166 whole entry): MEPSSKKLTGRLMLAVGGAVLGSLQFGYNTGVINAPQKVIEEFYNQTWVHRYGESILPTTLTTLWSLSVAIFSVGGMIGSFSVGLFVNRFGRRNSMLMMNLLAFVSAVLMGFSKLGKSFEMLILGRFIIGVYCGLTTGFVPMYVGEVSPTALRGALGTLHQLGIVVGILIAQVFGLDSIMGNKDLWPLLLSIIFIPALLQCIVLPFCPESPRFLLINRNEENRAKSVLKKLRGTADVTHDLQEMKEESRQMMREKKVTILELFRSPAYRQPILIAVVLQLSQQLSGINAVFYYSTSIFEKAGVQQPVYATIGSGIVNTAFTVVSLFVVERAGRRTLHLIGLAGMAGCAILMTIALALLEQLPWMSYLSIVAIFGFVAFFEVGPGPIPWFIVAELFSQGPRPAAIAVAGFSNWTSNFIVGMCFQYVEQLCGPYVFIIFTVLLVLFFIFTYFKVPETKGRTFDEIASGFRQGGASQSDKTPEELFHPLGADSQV

Assay [2] has as its target Hexose transporter 1 (Plasmodium falciparum) (UniProt O97467). In words: ST_JUDE_LEISH: Cytotoxicity at 2uM final concentration against transgenic Leishmania Mexicana promastigotes LmPfHT that are glucose transport deficient and complemented with the Plasmodium falciparum hexose transporter. Activity is measured by DNA content using SYBR green in vitro.
Assay [3] has as its target Glucose transporter (Leishmania mexicana) (UniProt O61059). In words: ST_JUDE_LEISH: Cytotoxicity at 2uM final concentration against transgenic Leishmania Mexicana promastigotes LmGT2 that are glucose transport deficient and complemented with the L. Mexicana glucose transporter 2. Activity is measured by DNA content using SYBR green in vitro.

`COc1ccccc1CCNc1nc(C)cc(NCCC(=O)Nc2ccccc2)n1`: the inhibition worked out at 1.82% in assay [1], 2.34% in assay [2] and 1.43% in assay [3].

For the molecule `CCC1CN(S(=O)(=O)c2ccc3c(c2)NC(=O)CC(=O)N3)c2cc(Cl)ccc2O1` (configuration not stated), the inhibition amounted to 2.65% in assay [1], 2.92% in assay [2] and 3.29% in assay [3].

Regarding `CCCCCCCN1CCC(NC(=O)Nc2ccnc3ccc(OC)cc23)C(CO)C1` (configuration not stated), the inhibition in assay [1] is -0.96%; in assay [2], -1.62%; in assay [3], -3.37%.

Turning to `CCCc1cc(Cc2cnc(N)nc2N)cc(OC)c1OC`, the inhibition was 0.14% in assay [1], 2.78% in assay [2] and 0.24% in assay [3].

For `Cc1cc(NC(=O)c2ccc(S(=O)(=O)N(Cc3ccccc3)C(C)C)cc2)no1`, the values for the inhibition in assay [1], in assay [2] and in assay [3] were 3.7%, 3.18% and 3.77%, respectively.

Take `CC(C)(CNCc1ccc(F)c(F)c1)c1nc(-c2ccnc(N)n2)c(-c2ccc(Cl)c(O)c2)[nH]1`: the inhibition in assay [1] is 3.92%; in assay [2], 1.07%; in assay [3], 2.56%.

Regarding `CN1CCN(CC(=O)Nc2ccc(-c3ccc(-c4nc5cc(C(F)(F)F)ccc5[nH]4)cc3)cc2)CC1`, the inhibition in assay [1] came to 2.58%; in assay [2], 0.64%; in assay [3], 1.55%.

On to `COC(=O)CCn1c(C2CCN(CC3CCC(NC(=O)/C=C/c4ccc(Cl)c(Cl)c4)CC3)CC2)nc2ccccc21` (configuration not stated), for which the inhibition amounted to 0.97% in assay [1], 2.03% in assay [2] and 3.04% in assay [3].

Consider `COc1ccc2nccc([C@@H](O)CN3CCC(NCc4cc5ccccc5[nH]4)CC3)c2c1`, for which the figures for the inhibition in assay [1], in assay [2] and in assay [3] were 17%, 23.5% and 4.85%, respectively.

Turning to `CN1CCC(Oc2cc(NC(=O)Nc3ccc(-c4ccncc4)c(Cl)c3)ccc2Cl)CC1`, the figures for the inhibition in assay [1], in assay [2] and in assay [3] were 16%, 13.7% and 9.26%, respectively.

Consider `COc1ccccc1N1CCN(Cc2c(NC(C)=O)sc(C)c2C)CC1`, for which the values for the inhibition in assay [1], in assay [2] and in assay [3] were 0.73%, 0.56% and 1.44%, respectively.

For `CN(C)CCN(Cc1ccccc1-c1ccc(CNCCc2ccccc2)cc1)C(=O)NC1CCCCC1`, the inhibition in assay [1] came out at 3.67%; in assay [2] it was 3.66%; in assay [3], 0.85%.

As to `CC(NCC(O)Cn1c2ccccc2c2ccccc21)c1ccccc1` (configuration not stated), the inhibition in assay [1] is 0.86%; in assay [2] it was 1.68%; in assay [3] it was -1.46%.

For `CC(C)c1sc(N2CCCCC2)nc1C(=O)Nc1ccc(F)cc1C(F)(F)F`, the inhibition came to 2.82% in assay [1], 0.82% in assay [2] and 2.35% in assay [3].

Consider `O=C(Nc1ccc(-c2cccc(-c3nc4cc(F)ccc4[nH]3)c2)cc1)c1cnn2cccnc12`, for which the values for the inhibition in assay [1], in assay [2] and in assay [3] were 2.14%, 3.22% and 0.84%, respectively.

As for `CCCNS(=O)(=O)c1ccc(NC(=O)C(C)Oc2ccc([N+](=O)[O-])cc2)cc1` (configuration not stated), the inhibition is 0.31% in assay [1], 0.29% in assay [2] and -4.88% in assay [3].

Consider `N=C(N)NC(=O)Nc1cc(Cl)c(F)c(Cl)c1`, for which the inhibition in assay [1] was 3.91%; in assay [2] it was 4.24%; in assay [3], 0.63%.

In the case of `COc1ccc2nccc([C@@H](O)CN3CCC(NC[C@H](Cc4ccccc4)NC(=O)OC(C)(C)C)CC3)c2c1`, the inhibition in assay [1] was found to be 3.73%; in assay [2] it was 2.02%; in assay [3] it was 2.75%.

Regarding `Clc1ccc(Cc2nc3ccccc3[nH]2)cc1Cl`, the inhibition in assay [1] is 4.81%; in assay [2], 4.08%; in assay [3], 4.23%.

For the molecule `CC(=O)Nc1ccc(S(=O)(=O)N(Cc2cccc(Oc3ccccc3)c2)C2CCN(C/C=C(\C)CCC=C(C)C)CC2)cc1`, the figures for the inhibition in assay [1], in assay [2] and in assay [3] were -0.15%, 0.21% and -0.73%, respectively.

As to `CCOc1c(OC)ccc2c1CCN(CCN1CCC(CNC(=O)c3ccc(-c4ccc(C#N)cc4)cc3)CC1)C2`, the inhibition in assay [1] was -1.08%; in assay [2], -0.26%; in assay [3] it was 1.45%.

As for `Oc1ccc(CCNc2nc(NCc3ccccc3-c3ccc(C(F)(F)F)cc3)nc(N3CCNCC3)n2)cc1`, the inhibition in assay [1] is 1.66%; in assay [2], -2.19%; in assay [3] it was 1.94%.

Regarding `COc1cc(C2=NN(S(=O)(=O)c3c(Cl)cc(Cl)cc3Cl)CCCC2)ccc1Cl`, the inhibition in assay [1] was determined as 2.1%; in assay [2], 2.71%; in assay [3], 4.36%.

In the case of `Cc1ccc(-c2nnc(Nc3ccc(CC(N)=O)cc3)c3ccccc23)cc1S(=O)(=O)NCC1CCCO1` (configuration not stated), the inhibition in assay [1] came out at 6.25%; in assay [2], 7.99%; in assay [3] it was 2.36%.

As to `CN(C)CCNCc1ccc(-c2cccc(-c3nc4ccccc4[nH]3)c2)cc1`, the inhibition was determined as 10.5% in assay [1], 8.93% in assay [2] and 8.27% in assay [3].

In the case of `Cc1ccc(OC2CCN(c3ccc(C(=O)NC4CC4)cn3)CC2)cc1`, the values for the inhibition in assay [1], in assay [2] and in assay [3] were 0.24%, 2.06% and 1.55%, respectively.

Turning to `CCCCCCP(=O)(COc1ccc(CCN(CC(O)COc2cccc3[nH]c(C(N)=O)cc23)CC(O)COc2cccc3[nH]c(C(N)=O)cc23)cc1)OCCCC` (configuration not stated), the inhibition in assay [1] was found to be 8.37%; in assay [2], 8.1%; in assay [3], 6.45%.

In the case of `CCN(CC)CCN(Cc1ccc(-c2ccc(C(F)(F)F)cc2)cc1)C(=O)Cn1c(CCc2cccc(F)c2F)nc(=O)c2cc(F)ccc21`, the values for the inhibition in assay [1], in assay [2] and in assay [3] were 4.48%, 2.96% and 4.5%, respectively.

Regarding `COc1c(C2CCN(CCCCNC(=O)c3ccc(-c4ccc(Cl)cc4)cc3)CC2)ccc2c1C(C)(C)CCC2(C)C`, the inhibition in assay [1] is -1.1%; in assay [2] it was -1.15%; in assay [3] it was -2.13%.

Consider `CCNc1cc(C)nc(Nc2ccc(NC(=O)c3cccs3)cc2)n1`, for which the inhibition amounted to 4.59% in assay [1], 5.9% in assay [2] and 1.85% in assay [3].

For `COc1ccc(CNCc2ccc(F)cc2)cc1-c1ccc(S(=O)(=O)NCCN2CCCC2)cc1`, the figures for the inhibition in assay [1], in assay [2] and in assay [3] were 7.44%, 6.73% and 5.24%, respectively.

As for `Cc1cccc2nc(-c3cccc(-c4cccc(NC(=O)c5cnccc5C(F)(F)F)c4)c3)[nH]c12`, the inhibition in assay [1] is 3.64%; in assay [2], 0.6%; in assay [3], -3.32%.

On to `CC(=O)c1cccc(Nc2nc3ccc(OCc4cc(Cl)cc(Cl)c4)c(C#N)c3[nH]2)c1`, for which the inhibition in assay [1] came out at 3.61%; in assay [2], 2.38%; in assay [3] it was 2.87%.

In the case of `CCCCCCNC[C@@H](O)[C@H](Cc1ccccc1)NC(=O)c1cc(NCC)cc(N2CCCCS2(=O)=O)c1`, the inhibition in assay [1] was determined as 1.43%; in assay [2] it was 1.73%; in assay [3] it was 5.06%.

For the molecule `Cc1nc(C)c(-c2ccc(Oc3cc(Cl)cc(Cl)c3)cc2)c(O)c1Cl`, the inhibition worked out at 2.68% in assay [1], 3.03% in assay [2] and 0.49% in assay [3].

Turning to `O=C1C(C2CCC(c3ccc(Cl)cc3)CC2)=C2OCC3COC2(O3)c2ccccc21` (configuration not stated), the inhibition was 1.13% in assay [1], 0.99% in assay [2] and -0.99% in assay [3].

Regarding `COc1ccc2nccc(NC(=O)N3CCC(NCc4cc5c(F)ccc(F)c5[nH]4)CC3)c2n1`, the inhibition in assay [1] came to 16.9%; in assay [2] it was 19.2%; in assay [3] it was 22.6%.

With `CN(c1ccccc1C(=O)Nc1cc(Cl)ccc1Oc1ccccc1)S(=O)(=O)c1ccccc1`, the figures for the inhibition in assay [1], in assay [2] and in assay [3] were 5.06%, 4.53% and 3.66%, respectively.

Turning to `Cc1cccc2nc(-c3ccc(-c4ccc(CNCc5ccc(CN)cc5)cc4)cc3)[nH]c12`, the inhibition in assay [1] came to 7.89%; in assay [2], 5.94%; in assay [3], 2.77%.

As to `Cc1ccccc1CNC(=O)Nc1cccc(-c2csc(NC(=N)N)n2)c1`, the inhibition was 0.55% in assay [1], 0.56% in assay [2] and 4.51% in assay [3].

With `CCc1cc(NC2CCN(C)CC2)nc(Nc2ccc(C)cc2)n1`, the results for the inhibition in assay [1], in assay [2] and in assay [3] were 7.94%, 4.93% and -1.22%, respectively.

For `O=C(NC1CCCCC1)N(Cc1ccc(-c2ccc(CNCc3ccc4c(c3)OCO4)cc2)cc1)C1CCN(Cc2ccccc2)CC1`, the inhibition was 2.03% in assay [1], 1.63% in assay [2] and 1.56% in assay [3].

For `CCCN1CCN(CCCNC(=O)c2cc3c(Cl)nc4ccc(C)cc4c3s2)CC1`, the inhibition in assay [1] is -1.56%; in assay [2], 1.08%; in assay [3], -1.97%.

Regarding `COc1ccc(N2CCN(CCCCNCc3ccc(NC(=O)c4cc(Cl)cc(Cl)c4)cc3)CC2)c(OC)c1`, the inhibition came to 3.33% in assay [1], 2.32% in assay [2] and 1.31% in assay [3].

For `Cc1c(CNCCCNc2cc(=O)c3ccccc3[nH]2)sc(/C=N/O)c1Br`, the figures for the inhibition in assay [1], in assay [2] and in assay [3] were 5.48%, 3.79% and 5.31%, respectively.

`CCCCOc1cc(OC)c2ccccc2c1CCNCCCCNCCc1c(OCCCC)cc(OC)c2ccccc12`: the inhibition in assay [1] was 105%; in assay [2], 106%; in assay [3] it was 104%.

As to `COc1cc(C)nc2ccc(NC(=O)c3ccc(C(=O)Nc4ccc5nc(C)cc(OC)c5c4)cc3)cc12`, the inhibition was -1.93% in assay [1], -1.5% in assay [2] and 1.25% in assay [3].

Regarding `CN(C)Cc1ccc(-c2cccc(Nc3nccc(NCC(O)c4ccccc4)n3)c2)cc1` (configuration not stated), the inhibition worked out at 0.75% in assay [1], 1.38% in assay [2] and 0.25% in assay [3].

As for `Cc1cc(NCCC(=O)NCCOc2ccccc2)nc(NCCc2ccccc2)n1`, the inhibition in assay [1] came to 7.78%; in assay [2], 5.18%; in assay [3], 0.66%.
